Data from PubChem BioAssay AID504652 (National Center for Advancing Translational Sciences (NCATS), 2011).
About 11,000 (3.1%) of roughly 360,000 compounds were called active. Only a selection was taken, and actives are over-represented in it overall. Unmarked numbers belong to inactive results. Cut-off read from the data, not from the text of the source: active = activity change below about -30%; inactive = the rest.

Target: D(1A) dopamine receptor (Homo sapiens) (UniProt P21728)
Assay: Antagonist of Human D 1 Dopamine Receptor: qHTS
Details: HEK293 TREx D1 cells, calcium flux, dopamine EC80; at 10 µM; hits give low values
Procedure, shortened: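 After overnight tetracycline induction at 30 C, force-coupled D1 HEK293 cells took up a no-wash calcium dye at room temperature. Compounds were added and monitored 180 s, and the response to EC80 dopamine was then recorded.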
% is set by controls: 0 for no effect and ±100 for the full control effect.

Sequence of D(1A) dopamine receptor (Homo sapiens) (P21728 whole entry, looked up): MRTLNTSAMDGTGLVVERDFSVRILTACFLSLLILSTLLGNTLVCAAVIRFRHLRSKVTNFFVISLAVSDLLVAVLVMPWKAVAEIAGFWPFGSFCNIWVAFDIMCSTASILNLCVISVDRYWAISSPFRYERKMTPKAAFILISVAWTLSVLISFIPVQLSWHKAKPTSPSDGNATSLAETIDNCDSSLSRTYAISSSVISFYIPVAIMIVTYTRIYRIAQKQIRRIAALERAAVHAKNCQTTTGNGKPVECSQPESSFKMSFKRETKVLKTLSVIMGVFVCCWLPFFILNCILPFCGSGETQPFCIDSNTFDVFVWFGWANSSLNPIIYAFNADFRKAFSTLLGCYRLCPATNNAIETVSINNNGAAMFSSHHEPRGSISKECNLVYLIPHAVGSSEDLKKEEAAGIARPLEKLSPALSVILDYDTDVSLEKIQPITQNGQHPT

SMILES | activity change, negative = inhibition
Cn1cc(C(=O)c2ccc(Cl)cc2Cl)cc1C(=O)NN | -37.3% (active)
Cc1ccc2c(c1)N(C(=O)CCC(=O)NCc1ccccc1F)CC(C)O2 (stereo not given) | -22.7%
COc1ccc(NC(=O)CSc2nnc(-c3nnn(-c4ccc(F)cc4)c3C)o2)cc1 | -7.41%
O=C(Nc1ccc([N+](=O)[O-])cc1)C1CC12CCC2 (stereo not given) | -56.8% (active)
Cc1cccc(NC(=S)NCCc2ccc(F)cc2)c1C | -6.25%
COc1nc(Oc2ccc(=O)n(C)n2)nc(N(C)C)n1 | -8.41%
O=C(NCCCN1CCN(c2cccc(Cl)c2)CC1)c1nnc(Cc2ccc(F)cc2Cl)o1 | -33.5% (active)
COc1ccccc1CNC(=O)COc1ccc(C)nc1[N+](=O)[O-] | 4.17%
CCOC(=O)N/N=C/c1cn(Cc2ccccc2Cl)c2ccccc12 | -33.9% (active)
CCCN1CCN(CCCNC(=O)c2ccc3nc(Cc4ccccc4)oc3c2)CC1 | -1.19%
COc1cccc(CNCCSc2nnnn2C)c1OCc1ccccc1Cl | -5.2%
O=C(Nn1cnnc1)c1ccc([N+](=O)[O-])cc1 | -2.94%
CCCNc1ncnc2c1c(-c1ccccc1)cn2-c1ccc(OCC)cc1 | 36.7%
COc1ccc(C(=O)NCCc2ccc(S(N)(=O)=O)cc2)cc1OC | -31% (active)
COc1cccc(-c2cccc(NC(=O)C3CCN(C4CCC4)CC3)c2)c1 | 30.7%
Cc1cc(Cl)ccc1OCCCC(=O)NCc1ccncc1 | -15.1%
Cn1c(CC(=O)Nc2ccccc2)nnc1SCC(=O)c1ccccc1 | -16.4%
CN1CCN(C(CNC(=O)c2ccccc2F)c2ccc3c(c2)OCO3)CC1 (stereo not given) | 8.69%
COc1cccc(COc2ccc(N(C)S(=O)(=O)c3ccccc3)cc2)c1 | -1.51%
CCOC(=O)C1CCN(c2ncnc3c2c(-c2ccccc2)cn3-c2cccc(C)c2)CC1 | 7.99%
C=C1c2c(Cl)ccc(O)c2C(O)=C2C(=O)[C@]3(O)C(O)=C(C(N)=O)C(=O)[C@@H](N(C)C)[C@@H]3[C@@H](O)C12 (stereo not given in full) | -4.29%
CC(C)CC(NS(=O)(=O)c1ccc2c(c1)oc(=O)n2C)C(=O)NCc1ccccc1Cl (stereo not given) | 14.8%
CCc1ccccc1NC(=O)c1cnn(-c2ccc(F)cc2)c1C1CCNCC1 | -15.1%
CN(C(=O)CSc1nc2ccccc2n1Cc1ccccc1C#N)c1ccccc1 | 5.88%
COc1ccc(C(=O)NC2CC2)cc1OC1CCN(Cc2cnn(C)c2)CC1 | -6.25%
